# According to PubChem BioAssay (NCI):
# About 83,000 compounds went through this panel and 20% of them were active in at least one assay; those are over-represented in the sample as a whole.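 Negative percent growth values reflect cell death: -40 means 40% of the cells present at the start died, and -100 means all died.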 Unmarked numbers belong to inactive results. Activity calls are given as the source filed them. Rule for the calls: active = growth percent below 10; inactive = the rest.
# System: SK-OV-3 ovarian
# Assay: NCI-60 one-dose screen, 48 h (100 = growth as untreated, 0 = no growth, -100 = all killed)
# Details: 10 µM unless noted
row,SMILES,growth
1,Brc1ccc(-c2nc3ccccc3s2)cc1,91.8%
2,c1cc[c]([Bi]([c]2ccccc2)[c]2ccccc2)cc1,111%
3,O=C1/C(=N\c2cc(=O)[nH]n2S(=O)(=O)c2ccccc2)Nc2ccccc21,105%
4,COc1ccc(/C=C/C(=O)/C=C/c2cc3ccccc3[nH]c2=O)cc1,88.8%
5,C/C=C/C/C=C/[C@H](C)C[C@H](O)[C@@H]1C[C@@H]2O[C@H]2/C=C/[C@@H]2OC(C)(C)O[C@H]2/C=C/C[C@H](C)CC(=O)O1,88.5%
6,COC1(OC)N=C(N)C2(C#N)C3(C(=O)Nc4ccccc43)C12C#N (stereo not given),77.4%
7,C/C=C/C/C=C/[C@H](C)C[C@H](O)[C@@H]1C[C@@H]2O[C@H]2/C=C/[C@H](O)[C@@H](O)/C=C/C[C@H](C)CC(=O)O1,102%
8,COc1cc(-c2nc3c(c(C)nc4c3nnn4-c3ccccc3)c(=O)o2)cc(OC)c1OC,115%
9,CCC(C)C1NC(=O)C(CC(C)C)NC(=O)C(C)NC(=O)C(C(C)C)NC(=O)C(CCCCN)NC(=O)C(CC(C)C)NC(=O)C(C(C)C)NC(=O)[C@H](C)NC(=O)C(C(C)CC)NC(=O)C(CCCN=C(N)N)NC(=O)C(CCCCN)NC(=O)C(CCCN=C(N)N)NC(=O)C(CCCCN)NC(=O)C([C@H](C)CC)NC(=O)C(CCCCN)NC1=O (stereo not given in full),10.4%
10,COc1ccc(-c2nc(SCC(C)C)nc(Nc3ccc(C(=O)O)cc3)c2C#N)cc1,113%
11,O=S(=O)(O)CCI,111%
12,Nc1nc2c(c3cnccc13)C(c1cccc(Cl)c1)Cc1cnccc1-2 (stereo not given),32%
13,Oc1ccccc1\C=N/N=C/C=C/c1ccccc1,87.9%
14,COC(=O)c1ccc2[nH]c(O)c(C(=Nc3ccc(N(C)C(=O)CN4CCN(C)CC4)cc3)c3ccc(N)cc3)c2c1,85.6%
15,CC(C)OC(=O)c1ccc2n1CCCc1cnc(Nc3ccccc3)nc1-2,97%
16,CC(=O)Nc1ccc(C(=O)/C=C/c2ccc(N(C)C)cc2)cc1,101%
17,CCOC(=O)C1=C(c2ccccc2)NC(=O)NC1CN1C(=O)c2ccccc2C1=O (stereo not given),113%
18,CC/C(=N\Nc1nc2ccccc2n1C)c1ccccn1,11.6%
19,CCCCCCC(C)N(CC(C)(C)O)C(=O)c1ccc([N+](=O)[O-])cc1 (stereo not given),96.3%
20,O=C1C(=O)c2ccccc2C(O)=C1CCCc1ccc(Oc2ccccc2)cc1,74.7%

row,SMILES,growth
1,C=C[C@]1(C)C=C2C(=O)[C@@]3(O)OC[C@@]4(CCCC(C)(C)C43O)C2(O)C(O)C1 (stereo not given in full),104%
2,COc1ccc(/C=C2\CCCC3=C2N=C2SC=NN2C3c2ccc(OC)c(OC)c2)cc1OC (stereo not given),81.9%
3,CC(C)(C)c1ccc(OCCOC(=O)CBr)cc1,104%
4,c1cc(C2CCCCC2)ccc1OCCCCCCN1CCNCC1,83.8%
5,CCOC(=O)c1c2c(cn1Cc1ccccc1)-c1oncc1CC2,109%
6,C/C(=N\Nc1cccc(Cl)n1)c1ccccn1,22.5%
7,CC(=O)c1ccc2c(c1)c1ccccc1n2C,96.5%
8,CCCCN(CCCC)CCCNc1c2c(nc3ccc(Cl)cc13)CCCC2,105%
9,COc1ccc(Cn2cc3c(c2)-c2oncc2CC3)cc1OC,-12.4% (active)
10,C/C(=N\Nc1ccc(Cl)cn1)c1ccccn1,3.63% (active)
11,NC(=O)c1c(Nc2ccccc2)nn2cc(-c3nc4ccccc4s3)c(N)nc12,94.8%
12,COC(=O)c1ccc2[nH]c(O)c(C(=Nc3ccc(N(C)C(=O)CN4CCN(C)CC4)cc3)c3cccc(OC)c3)c2c1,-0.652% (active)
13,Cc1nc2c(nnn2-c2ccccc2)c2nc(-c3ccc(Cl)cc3)oc(=O)c12,119%
14,Clc1ccc(N/N=C(/c2ccccc2)c2ccccn2)nc1,26.5%
15,COc1ccc(-c2nnc(SCC(=O)Nc3ccc(C(=O)/C=C/c4cc(OC)c(OC)c(OC)c4)cc3)n2-c2ccccc2)cc1OC,-54.7% [100 µM] (active)
16,CCc1ccc(C(=Nc2ccc(N(C)C(=O)CN3CCN(C)CC3)cc2)c2c(O)[nH]c3ccc(C(=O)OC)cc23)cc1,-61.5% (active)
17,Cc1ccc(C(C)C)c(OCc2ccc(C(=O)N/N=C/c3cccc(O)c3O)cc2)c1,66.1%
18,C/C(=N\Nc1ccc(Cl)cn1)c1ccc2ccccc2n1,1.69% (active)
19,CCOC(=O)c1ccc2n1CCCc1cnc(NC(C)=O)nc1-2,106%
20,COC(=O)c1ccc2[nH]c(O)c(C(=Nc3ccc(N(C)C(=O)CN4CCN(C)CC4)cc3)c3ccc(C)cc3)c2c1,-12.2% (active)

# System: IGROV1 ovarian
# Assay: as above
# Details: 10 µM unless noted
row,SMILES,growth
1,Brc1ccc(-c2nc3ccccc3s2)cc1,73.9%
2,c1cc[c]([Bi]([c]2ccccc2)[c]2ccccc2)cc1,107%
3,O=C1/C(=N\c2cc(=O)[nH]n2S(=O)(=O)c2ccccc2)Nc2ccccc21,100%
4,COc1ccc(/C=C/C(=O)/C=C/c2cc3ccccc3[nH]c2=O)cc1,130%
5,C/C=C/C/C=C/[C@H](C)C[C@H](O)[C@@H]1C[C@@H]2O[C@H]2/C=C/[C@@H]2OC(C)(C)O[C@H]2/C=C/C[C@H](C)CC(=O)O1,25.2%
6,COC1(OC)N=C(N)C2(C#N)C3(C(=O)Nc4ccccc43)C12C#N (stereo not given),63.5%
7,C/C=C/C/C=C/[C@H](C)C[C@H](O)[C@@H]1C[C@@H]2O[C@H]2/C=C/[C@H](O)[C@@H](O)/C=C/C[C@H](C)CC(=O)O1,78.9%
8,COc1cc(-c2nc3c(c(C)nc4c3nnn4-c3ccccc3)c(=O)o2)cc(OC)c1OC,112%
9,CCC(C)C1NC(=O)C(CC(C)C)NC(=O)C(C)NC(=O)C(C(C)C)NC(=O)C(CCCCN)NC(=O)C(CC(C)C)NC(=O)C(C(C)C)NC(=O)[C@H](C)NC(=O)C(C(C)CC)NC(=O)C(CCCN=C(N)N)NC(=O)C(CCCCN)NC(=O)C(CCCN=C(N)N)NC(=O)C(CCCCN)NC(=O)C([C@H](C)CC)NC(=O)C(CCCCN)NC1=O (stereo not given in full),12.4%
10,COc1ccc(-c2nc(SCC(C)C)nc(Nc3ccc(C(=O)O)cc3)c2C#N)cc1,109%
11,O=S(=O)(O)CCI,110%
12,Nc1nc2c(c3cnccc13)C(c1cccc(Cl)c1)Cc1cnccc1-2 (stereo not given),35.9%
13,Oc1ccccc1\C=N/N=C/C=C/c1ccccc1,101%
14,COC(=O)c1ccc2[nH]c(O)c(C(=Nc3ccc(N(C)C(=O)CN4CCN(C)CC4)cc3)c3ccc(N)cc3)c2c1,46.6%
15,CC(C)OC(=O)c1ccc2n1CCCc1cnc(Nc3ccccc3)nc1-2,83.7%
16,CC(=O)Nc1ccc(C(=O)/C=C/c2ccc(N(C)C)cc2)cc1,95.4%
17,CCOC(=O)C1=C(c2ccccc2)NC(=O)NC1CN1C(=O)c2ccccc2C1=O (stereo not given),98.4%
18,CC/C(=N\Nc1nc2ccccc2n1C)c1ccccn1,13.6%
19,CCCCCCC(C)N(CC(C)(C)O)C(=O)c1ccc([N+](=O)[O-])cc1 (stereo not given),88.1%
20,O=C1C(=O)c2ccccc2C(O)=C1CCCc1ccc(Oc2ccccc2)cc1,34.7%

row,SMILES,growth
1,C=C[C@]1(C)C=C2C(=O)[C@@]3(O)OC[C@@]4(CCCC(C)(C)C43O)C2(O)C(O)C1 (stereo not given in full),107%
2,COc1ccc(/C=C2\CCCC3=C2N=C2SC=NN2C3c2ccc(OC)c(OC)c2)cc1OC (stereo not given),47.8%
3,CC(C)(C)c1ccc(OCCOC(=O)CBr)cc1,2.57% (active)
4,c1cc(C2CCCCC2)ccc1OCCCCCCN1CCNCC1,8.79% (active)
5,CCOC(=O)c1c2c(cn1Cc1ccccc1)-c1oncc1CC2,101%
6,C/C(=N\Nc1cccc(Cl)n1)c1ccccn1,17%
7,CC(=O)c1ccc2c(c1)c1ccccc1n2C,87.6%
8,CCCCN(CCCC)CCCNc1c2c(nc3ccc(Cl)cc13)CCCC2,79.5%
9,COc1ccc(Cn2cc3c(c2)-c2oncc2CC3)cc1OC,17.6%
10,C/C(=N\Nc1ccc(Cl)cn1)c1ccccn1,10.2%
11,NC(=O)c1c(Nc2ccccc2)nn2cc(-c3nc4ccccc4s3)c(N)nc12,93.3%
12,COC(=O)c1ccc2[nH]c(O)c(C(=Nc3ccc(N(C)C(=O)CN4CCN(C)CC4)cc3)c3cccc(OC)c3)c2c1,1.75% (active)
13,Cc1nc2c(nnn2-c2ccccc2)c2nc(-c3ccc(Cl)cc3)oc(=O)c12,111%
14,Clc1ccc(N/N=C(/c2ccccc2)c2ccccn2)nc1,22.5%
15,COc1ccc(-c2nnc(SCC(=O)Nc3ccc(C(=O)/C=C/c4cc(OC)c(OC)c(OC)c4)cc3)n2-c2ccccc2)cc1OC,-36.1% [100 µM] (active)
16,CCc1ccc(C(=Nc2ccc(N(C)C(=O)CN3CCN(C)CC3)cc2)c2c(O)[nH]c3ccc(C(=O)OC)cc23)cc1,-65.4% (active)
17,Cc1ccc(C(C)C)c(OCc2ccc(C(=O)N/N=C/c3cccc(O)c3O)cc2)c1,40.8%
18,C/C(=N\Nc1ccc(Cl)cn1)c1ccc2ccccc2n1,16.6%
19,CCOC(=O)c1ccc2n1CCCc1cnc(NC(C)=O)nc1-2,107%
20,COC(=O)c1ccc2[nH]c(O)c(C(=Nc3ccc(N(C)C(=O)CN4CCN(C)CC4)cc3)c3ccc(C)cc3)c2c1,1.53% (active)
